Only some compounds are listed: those with a hit (about 4.1% of all), similar ones and a draw of the others.
hgDAF-12 ag: agonists of H. glycines DAF-12 nuclear receptor; HEK293 GAL4-hgDAF12 UAS-luciferase reporter, agonist luminescence; normalized to butyrate control; activation, % at 6.8 µM; 370,000 tested, 1.8% active; AID 687014;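 active means activation above a cutoff set at the mean of all screened compounds plus 3 SD, cut at about 10% in these data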;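 further: 0% = DMSO wells and 100% = sodium butyrate wells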
hcDAF-12 act: H. contortus DAF-12 activation, primary screen; 370,000 tested, 1.4% active; HEK293 hcDAF-12 lit1-tk-luc reporter, luminescence; 0% DMSO, 100% Δ7-dafachronic acid; activation, % at 6.8 µM;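 active means activation above the mean of all tested compounds plus 3 SD, cut at about 5.5% in these data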;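 further: 100% = response to 3 µM Δ7-dafachronic acid high control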
DAX1 inh-1: NR0B1 (DAX1) inhibition | HEK293 Gal4-DAX1 luciferase reporter, luminescence | inhibition, % at 6.75 µM | 340,000 tested, 0.99% active;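 active means inhibition above the mean over all tested compounds plus 3 SD, cut at about 4.2% in these data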;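 further: 0% = DAX1-transfected cells with DMSO and 100% = empty-vector control cells with DMSO; inhibition shows as a rise in luminescence from relieved DAX1 repression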
Target sequence (P51843 207-470 limits assumed): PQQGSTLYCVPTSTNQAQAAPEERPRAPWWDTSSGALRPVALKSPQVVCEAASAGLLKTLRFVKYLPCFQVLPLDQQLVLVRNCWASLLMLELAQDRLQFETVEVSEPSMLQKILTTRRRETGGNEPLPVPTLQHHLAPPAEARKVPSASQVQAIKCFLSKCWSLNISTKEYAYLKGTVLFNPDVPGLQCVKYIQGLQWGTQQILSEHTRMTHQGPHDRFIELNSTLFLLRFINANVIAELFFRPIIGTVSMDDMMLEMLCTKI
ssDAF-12 act: S. stercoralis DAF-12 activation, primary screen; HEK293 ssDAF-12/GRIP1 lit1-tk-luc reporter, luminescence; % of 3 µM dafachronic acid response; activation, % at 6.8 µM; 370,000 tested, 1% active; AID 652126;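 active means activation above the mean over all tested compounds plus 3 SD, cut at about 0.9% in these data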;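 further: 0% = DMSO-only wells and 100% = 3 µM delta7-dafachronic acid wells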
DAX1 inh-2: inhibitors of DAX1 repression of SF-1 activated StAR promoter | HEK293T StAR-luciferase reporter, SF-1/DAX-1 repression relief | 370,000 tested, 1.1% active | inhibition, % at 6.8 µM | AID 652010;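 active means inhibition above the mean over all tested compounds plus 3 SD, cut at about 3.6% in these data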;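 further: 0% = DAX-1 cells with DMSO and 100% = cells lacking DAX-1 with DMSO; higher inhibition means more luminescence from relief of DAX-1 repression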
* marks the source's active call; other numbers are inactive results; . = no result given.

SMILES | hgDAF-12 ag | hcDAF-12 act | DAX1 inh-1 | ssDAF-12 act | DAX1 inh-2
CC(C)N(C(=O)CSc1nc2ccccc2n1-c1ccccc1)C(C)C | -2 | -2 | -1 | -1 | -1
C/C=C/c1ccccc1OCCCN1CCC(C(O)(c2ccccc2)c2ccccc2)CC1 | -1 | 0 | . | -1 | 0
Cc1ccc(NC(=O)N2CCCCC2)cc1NC(=O)N1CCCCC1 | 1 | -1 | 0 | -1 | 0
Cc1ccc(NC(=O)[C@H]2CC(=O)O[C@@H]2c2ccccc2)cc1C | 3 | 2 | . | 0 | 0
COc1ccc(C(CNC(=O)c2oc3ccc(Br)cc3c2C)N2CCCCC2)cc1 (configuration not stated) | 3 | -1 | -1 | -1 | 1
CCc1ccc(NC(=O)c2ccccc2Br)cc1 | 12* | 2 | 5.9* | 0 | 3
COC(=O)c1ccc(C(=O)NC(=S)Nc2nc3c(s2)CCCC3)cc1 | 5 | 6.2* | -2 | 0 | 0
CCOc1ccc(-n2c(SCC(=O)Nc3ccc4cn[nH]c4c3)nnc2-c2ccc(C(C)(C)C)cc2)cc1 | 3 | -1 | . | -1 | -1
O=C(O)c1ccccc1NC(=O)c1cc2ccccc2oc1=O | 2 | 2 | 1 | -1 | 1
Cc1cccc(C2c3[nH]c4ccccc4c3CCN2Cc2ccc(C)s2)n1 (configuration not stated) | 4 | 6.4* | 0 | 1.0* | 0
O=C(c1cccc(COc2ccc(Cl)cc2Cl)c1)N1CCN(c2ccccn2)CC1 | 11* | 3 | -2 | 1 | 3
CCSc1nnc(NC(=O)c2ccc3nc[nH]c3c2)s1 | 13* | 2 | 2 | -1 | 1
CC(C)(N[C@@H](Cc1ccccc1)C(=O)NCC(c1ccccc1)c1ccccc1)C(=O)NC1CCCCC1 | 1 | 0 | . | -2 | .
Cc1ccc(C2=CC(c3cccs3)n3nnnc3N2)cc1 (configuration not stated) | 2 | 4 | 1 | 1.0* | 0
Nc1ccc(-c2nc3ccc(N)cc3o2)cc1 | 12* | -1 | 4 | -2 | 2
CC(=O)N1CCN(C(=O)CNC(=O)c2ccc(Br)o2)CC1 | -2 | -1 | 1 | -1 | 0
C=CCSc1nc2c(C(=O)OCC)nnn2c2ccccc12 | 0 | 2 | 0 | 0 | 0
N/C(=N\OC(=O)c1ccc(Cl)cc1Cl)c1cccnc1 | 11* | 1 | 3 | -1 | 2
COc1ccccc1-n1c(Cc2cccc3ccccc23)nnc1SCC(=O)O | 3 | -1 | . | -1 | 1
CC(=O)c1ccc(CCCC(=O)O)cc1 | -2 | 2 | 4.9* | -1 | 0
Oc1oc(-c2ccc(Br)cc2)nc1/C=N/c1ccccn1 | 13* | 1 | 2 | 0 | 1
Cc1c(C(=O)O)cc(C(C)(C)C)n1CCSCCO | 1 | -1 | 6.8* | -1 | 0
O=C(NCCSc1ccccc1)c1ccccc1 | 12* | 5 | 3 | 0 | 3
CN(C(=O)c1cc(-c2ccc3c(c2)OCO3)on1)c1ccccc1 | 11* | 3 | 3 | 0 | 1
COc1cc2c(cc1CNC[C@H]1O[C@@H](n3cc(C)c(=O)[nH]c3=O)C[C@@H]1O)OCO2 | 1 | 1 | 5.0* | -1 | 0
SMILES | hgDAF-12 ag | hcDAF-12 act | DAX1 inh-1 | ssDAF-12 act | DAX1 inh-2
C=CCN1C(C(=O)OC)CN(Cc2cn(CCC3OCCO3)nn2)CCS1(=O)=O (configuration not stated) | 1 | -1 | . | -1 | 1
Clc1cccc(Nc2nc(-c3ccncc3)nc3ccccc23)c1 | -3 | -2 | 0 | -2 | -1
O=[N+]([O-])c1ccc(-c2nc(Nc3ccc(O)cc3)c3ccccc3n2)cc1 | 5 | 3 | -1 | -1 | -1
COc1ccccc1NC(=O)COc1ccccc1C(=O)c1cnn(-c2ccccc2)c1 | 13* | 2 | -1 | 0 | 1
COc1ccc(-c2cc3ccc(O)cc3oc2=O)cc1OC | 3 | 5.8* | 0 | 0 | 0
CCN(CC)CCCn1c2c(c(SCC(=O)Nc3ccccc3Cl)nc1=O)CCC2 | 0 | 1 | 0 | -1 | 2
Cc1ccc2nc(-c3ccco3)c(Cc3ccccc3C(F)(F)F)n2c1 | -5 | -1 | . | -1 | -3
COCCNc1nc2c(-c3cccc(C(F)(F)F)c3)nnn2c2ccccc12 | 3 | 6.5* | 2 | 1.3* | 0
CCCC(=O)N1CCC[C@]2(CC[C@@H](CCC(=O)N(CC)CC)O2)C1 | 0 | 0 | . | -1 | 0
COC(=O)[C@]12C[C@H](CC(=O)N3CCN(C(=O)C4CC4)CC3)C(=O)N(Cc3ccco3)C1=C[C@H](C(C)C)O[C@@H]2C1CC1 | 0 | -3 | . | -2 | 0
CCN(Cc1cccs1)c1ncnc2ccc(-c3ccc4c(c3)OCO4)cc12 | 0 | -2 | . | -2 | .
COc1cc(C(c2c(C(=O)O)[nH]c3ccccc23)c2c(C(=O)O)[nH]c3ccccc23)ccc1OCc1ccccc1 | 1 | 5.9* | 1 | 0 | 0
O=C(COC(=O)C1CCN(S(=O)(=O)c2cc([N+](=O)[O-])ccc2Cl)CC1)Nc1ncc(Cl)cc1Cl | -2 | 2 | 0 | 0 | 0
COc1c2c(cc3c1c(=O)c1ccccc1n3C)OCO2 | 1 | 1 | . | -1 | 0
C/C(=N\NC(=O)c1cccc([N+](=O)[O-])c1)c1cccs1 | 6 | 1 | 4.9* | -1 | 1
COC(=O)c1cc(-c2cccc(C(C)C)c2)c(=O)n2c1CCC2 | -5 | -1 | . | -1 | -2
Cc1nc2ccc(NC(=S)NC3CCCCC3)cc2nc1C | 3 | 1 | 6.6* | -1 | 1
CCOc1ccc(N2C(=O)C(Cl)=C(Nc3ccccc3O)C2=O)cc1 | 5 | 5.6* | 0 | 1 | -1
COc1ccc(CC(=O)O/N=C(\N)c2ccccn2)cc1OC | 1 | 0 | 1 | 0 | 1
O=C(NNc1nc2ccccc2s1)c1ccccc1F | -1 | 5.8* | 0 | 0 | 0
c1ccc(N2CCN(c3nccn4ccnc34)CC2)nc1 | 10 | 5 | . | 1 | 4.0*
Fc1ccccc1N1CCN(C2CCN(Cc3c[nH]c4ccccc34)CC2)CC1 | 1 | 3 | 0 | 1.3* | 0
COC(=O)CC#C[C@H](C)[C@@H](NS(=O)(=O)c1ccc(C)cc1)C1CCCCC1 | -1 | -2 | . | -1 | 0
CN1CCC(N[C@@H](Cc2c[nH]c3ccccc23)C(=O)NCCCc2ccccc2)(C(=O)NCCc2c[nH]c3ccccc23)CC1 | 3 | 6.3* | . | -1 | .
CCOC(=O)CNC(=O)C(Cc1ccc2c(c1)OCO2)NC(C)=O (configuration not stated) | 1 | -3 | . | 0 | 0
COC(=O)/C=C1\OC(C)c2ccccc21 (configuration not stated) | -3 | 3 | . | 1.2* | 1

Source: PubChem BioAssay
